In PubChem BioAssay (NCATS):
Results filed as inconclusive are left out. Where a call stands in place of a potency, no number is given. A number with no mark means an inactive call. Activity calls are given as the source filed them. Calls come from the whole dose curve; as a rule, active = well fitted curve in the direction sought with a large enough effect; inconclusive = small, poorly fitted or top-dose-only effect, or another doubt; inactive = no such curve, though single readings can be large; an effect the other way counts as inactive or inconclusive.

Legend:
[1] = qHTS of pediatric cancer cell lines to identify multiple opportunities for drug repurposing: Primary screen for NB1643 cells (AID 1347099); note: nearly all actives have a fitted effect of over 50% in size
In short: (§1)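 Cells plated at 500-1,000/well in growth medium, compounds added after 5 h. MIPE tested at 11 points (from 0.78 nM), NPC at 8 points (from 0.59 nM). CellTiter-Glo luminescence after 48 h; concentration-response curves from primary screen.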

[2] = qHTS of pediatric cancer cell lines to identify multiple opportunities for drug repurposing: Primary screen for LAN-5 cells (AID 1347100)
In short: (§2)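 Cells (500-1,000/well) in growth media were settled 5 h at 37 degrees C, then given compounds for 48 h. Viability was read as CellTiter-Glo luminescence. Primary runs used MIPE at 11 points (0.78 nM-46 µM) and NPC at 8 points (0.59 nM-46 µM); follow-ups used 11 points.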

[3] = qHTS of pediatric cancer cell lines to identify multiple opportunities for drug repurposing: Primary screen for BT-12 cells (AID 1347101); note: nearly all actives have a fitted effect of over 25% in size
In short: (§3)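 Cells (500-1,000/well) rested 5 h, then received compounds for 48 h; metabolically active cells were measured by CellTiter-Glo luminescence. Final concentrations spanned up to 46 µM (MIPE, 11-point) or 0.59 nM-46 µM (NPC, 8-point) in primary screens, 11-point in follow-ups.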

[4] = qHTS of pediatric cancer cell lines to identify multiple opportunities for drug repurposing: Primary screen for Rh18 cells (AID 1347102); note: nearly all actives have a fitted effect of over 65% in size
In short: as §2

[5] = qHTS of pediatric cancer cell lines to identify multiple opportunities for drug repurposing: Primary screen for OHS-50 cells (AID 1347103); note: nearly all actives have a fitted effect of over 40% in size
In short: as §3

[6] = qHTS of pediatric cancer cell lines to identify multiple opportunities for drug repurposing: Primary screen for RD cells (AID 1347104); note: nearly all actives have a fitted effect of over 55% in size
In short: as §1

[7] = qHTS of pediatric cancer cell lines to identify multiple opportunities for drug repurposing: Primary screen for MG 63 (6-TG R) cells (AID 1347105); note: nearly all actives have a fitted effect of over 50% in size
In short: as §1

[8] = qHTS of pediatric cancer cell lines to identify multiple opportunities for drug repurposing: Primary screen for control Hh wild type fibroblast cells (AID 1347106); note: nearly all actives have a fitted effect of over 55% in size;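 for activity change, negative = cytotoxic: series mostly up to about 46 µM; a drop in luminescence marks cytotoxicity and a rise apparent proliferation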
In short: as §2

[9] = qHTS of pediatric cancer cell lines to identify multiple opportunities for drug repurposing: Primary screen for Rh30 cells (AID 1347107); note: nearly all actives have a fitted effect of over 75% in size; for activity change, negative = cytotoxic: series mostly up to about 46 µM
In short: as §2

[10] = qHTS of pediatric cancer cell lines to identify multiple opportunities for drug repurposing: Primary screen for Rh41 cells (AID 1347108); note: nearly all actives have a fitted effect of over 70% in size;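 for activity change, negative = cytotoxic: series mostly up to about 46 µM; luminescence drop marks cytotoxic hits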
In short: as §1
Potency is the fitted concentration of half-maximal effect.

CC(C)=CCCC(C)=CCCC(C)=CCCC(C)=CCCC(C)=CCCC(C)=CCCC(C)=CCCC(C)=CCCC(C)=CCO
Potency [1]: inactive | Potency [2]: inactive | Potency [3]: inactive | Potency [4]: inactive | Potency [5]: inactive | Potency [6]: inactive | Potency [7]: inactive | Potency [8]: inactive | Potency [9]: inactive | Potency [10]: inactive

CCCCC(F)(F)[C@@]1(O)CC[C@H]2[C@H](CC(=O)[C@@H]2CCCCCCC(=O)O)O1
Potency [1]: inactive | Potency [2]: inactive | Potency [3]: inactive | Potency [4]: inactive | Potency [5]: inactive | Potency [6]: inactive | Potency [7]: inactive | Potency [8]: inactive | Potency [9]: inactive

COc1ccc(-c2cc(=O)c3c(O)cc(O[C@@H]4O[C@H](CO[C@@H]5O[C@@H](C)[C@H](O)[C@@H](O)[C@@H]5O)[C@@H](O)[C@H](O)[C@@H]4O)cc3o2)cc1O
Potency [1]: 16.6 µM (active) | Potency [2]: inactive | Potency [3]: inactive | Potency [4]: inactive | Potency [5]: inactive | Potency [7]: inactive | Potency [8]: inactive

CCOC(=O)[C@@H](N)CCC(=O)N[C@@H](CSCc1ccccc1)C(=O)N[C@@H](C(=O)OCC)c1ccccc1
Potency [1]: inactive | Potency [2]: inactive | Potency [3]: inactive | Potency [4]: inactive | Potency [5]: inactive | Potency [6]: inactive | Potency [8]: inactive | Potency [9]: inactive | Potency [10]: inactive

CC=C1C2C=C(C)CC1(N)c1ccc(=O)[nH]c1C2 (centres undefined)
Potency [1]: inactive | Potency [2]: inactive | Potency [3]: inactive | Potency [4]: inactive | Potency [5]: inactive | Potency [8]: inactive | Potency [9]: inactive | Potency [10]: inactive

CC(NCCc1ccc(O)cc1)C(O)c1ccc(O)cc1 (centres undefined)
Potency [1]: inactive | Potency [2]: inactive | Potency [3]: inactive | Potency [4]: inactive | Potency [5]: inactive | Potency [6]: inactive | Potency [8]: inactive | Potency [9]: inactive | Potency [10]: inactive

CC(C)c1c(C(=O)Nc2ccccc2)c(-c2ccccc2)c(-c2ccc(F)cc2)n1CC[C@H](O)C[C@@H](O)CC(=O)O
Potency [1]: 20.9 µM (active) | Potency [2]: inactive | Potency [3]: 5.44 µM (active) | Potency [4]: 20.9 µM (active) | Potency [5]: 19.3 µM (active) | Potency [6]: inactive | Potency [7]: 14.8 µM (active) | Potency [8]: inactive

CCC=CC[C@H]1C(=O)CC[C@@H]1CC(=O)OC
Potency [1]: inactive | Potency [2]: inactive | Potency [3]: inactive | Potency [4]: inactive | Potency [5]: inactive | Potency [6]: inactive | Potency [7]: inactive | Potency [8]: inactive | Potency [9]: inactive | Potency [10]: inactive

OC[C@H]1O[C@@H](Oc2ccc(O)cc2)[C@H](O)[C@@H](O)[C@H]1O
Potency [1]: inactive | Potency [2]: inactive | Potency [3]: inactive | Potency [4]: inactive | Potency [5]: inactive | Potency [6]: inactive | Potency [7]: inactive | Potency [8]: inactive | Potency [10]: inactive

OC[C@H]1O[C@@H](OCCc2ccc(O)cc2)[C@H](O)[C@@H](O)[C@H]1O
Potency [1]: inactive | Potency [2]: inactive | Potency [3]: inactive | Potency [4]: inactive | Potency [5]: inactive | Potency [7]: inactive | Potency [9]: inactive

COc1ccc(-c2ccc3ncc4c(c3c2)n(-c2ccc(N3CCNCC3)c(C(F)(F)F)c2)c(=O)n4C)cn1
Potency [1]: 0.264 µM (active) | Potency [2]: 166 nM (active) | Potency [3]: 15.3 µM (active) | Potency [4]: 0.0418 µM (active) | Potency [5]: 0.0054 µM (active) | Potency [6]: 0.743 µM (active) | Potency [7]: 0.0047 µM (active) | Potency [8]: 2.09 µM (active) | Potency [9]: 1.87 µM (active) | Potency [10]: 23.5 nM (active)

O=C(O)C1=NC(C(=O)O)CC(C=CN2c3cc(O)c(OC4OC(CO)C(O)C(O)C4O)cc3CC2C(=O)O)=C1 (centres undefined)
Potency [1]: inactive | Potency [2]: inactive | Potency [3]: inactive | Potency [4]: inactive | Potency [5]: inactive | Potency [6]: inactive | Potency [7]: inactive | Potency [8]: inactive | Potency [9]: inactive

CN[C@H]1[C@@H](O[C@@H]2[C@H](O[C@@H]3[C@@H](O)[C@@H](O)[C@@H](N=C(N)N)[C@@H](O)[C@@H]3N=C(N)N)O[C@H](C)[C@@]2(O)C=O)O[C@@H](CO)[C@@H](O)[C@H]1O
activity change, negative = cytotoxic [1]: 3.56% [at 9.22 µM] | activity change, negative = cytotoxic [2]: -3.6% [at 9.22 µM] | activity change, negative = cytotoxic [3]: -1.02% [at 11.5 µM] | activity change, negative = cytotoxic [4]: 1.83% [at 9.22 µM] | activity change, negative = cytotoxic [5]: 7.71% [at 11.5 µM] | activity change, negative = cytotoxic [6]: 1.46% [at 9.22 µM] | activity change, negative = cytotoxic [7]: -18.1% [at 9.22 µM] | activity change, negative = cytotoxic [9]: 15.1% [at 9.22 µM] | activity change, negative = cytotoxic [10]: 17.1% [at 9.22 µM]

CNC1[C@H](O)C(O[C@@H]2C(O)C(O[C@H]3O[C@H]([C@@H](C)NC)CC[C@H]3N)[C@@H](N)C[C@H]2N)OC[C@]1(C)O (some centres undefined)
Potency [1]: inactive | Potency [2]: inactive | Potency [3]: inactive | Potency [4]: inactive | Potency [5]: inactive | Potency [6]: inactive | Potency [8]: inactive | Potency [9]: inactive | Potency [10]: inactive

Cc1cccc(-c2[nH]c(C(C)(C)C)nc2-c2ccc3c(c2)OCO3)n1
Potency [1]: 11.8 µM (active) | Potency [2]: 4180 nM (active) | Potency [3]: 7.69 µM (active) | Potency [4]: inactive | Potency [5]: 2.73 µM (active) | Potency [6]: 9.35 µM (active) | Potency [7]: inactive | Potency [9]: inactive | Potency [10]: 1180 nM (active)

COc1ccc(CCC(=O)Nc2nc3ccc(Cl)cc3s2)cc1OC
Potency [1]: 5.26 µM (active) | Potency [2]: inactive | Potency [3]: inactive | Potency [4]: inactive | Potency [6]: inactive | Potency [7]: inactive | Potency [8]: inactive

CN1CCN2c3ncccc3Cc3ccccc3C2C1 (centres undefined)
Potency [1]: inactive | Potency [2]: inactive | Potency [3]: inactive | Potency [4]: inactive | Potency [5]: inactive | Potency [6]: inactive | Potency [7]: inactive | Potency [8]: inactive | Potency [9]: inactive | Potency [10]: inactive
